# Laboratory results taken from article PMC7862700, “An all-to-all approach to the identification of sequence-specific readers for epigenetic DNA modifications on cytosine”.
# Assays:
# Test in all cases: DAPPL (digital affinity profiling via proximity ligation, sequencing); 10 mM Tris-HCl pH 7.5, 50 mM NaCl, 1 mM DTT, 4% glycerol, room temperature, 30 min; GST-TFs on glutathione beads, 16-mer random dsDNA library, 0.1% formaldehyde crosslink after washing; high values mean tight binding
# Conditions in all cases: protein: recombinant; tags: N-terminal GST; dsDNA, one strand shown
# ELK1 = target: T1, ELK1 (Homo sapiens, UniProt P19419 1-428)
# T1 sequence: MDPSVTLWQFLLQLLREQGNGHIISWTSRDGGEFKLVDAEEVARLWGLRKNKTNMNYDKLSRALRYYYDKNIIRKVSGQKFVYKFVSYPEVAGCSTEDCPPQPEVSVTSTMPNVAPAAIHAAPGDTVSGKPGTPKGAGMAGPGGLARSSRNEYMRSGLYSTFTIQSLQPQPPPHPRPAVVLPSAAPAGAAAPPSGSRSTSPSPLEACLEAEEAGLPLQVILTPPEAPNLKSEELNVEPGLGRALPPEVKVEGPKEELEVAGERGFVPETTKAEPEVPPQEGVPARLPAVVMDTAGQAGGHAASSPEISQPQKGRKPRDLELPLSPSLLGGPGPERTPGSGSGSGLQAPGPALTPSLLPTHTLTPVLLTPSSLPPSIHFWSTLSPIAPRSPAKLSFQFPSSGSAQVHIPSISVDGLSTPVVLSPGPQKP
# How it was run: (§1)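 A tag-only sample was pooled with DNA-barcoded human transcription factors that had been expressed in yeast as GST fusions and captured on glutathione beads. The pools were incubated for 30 min at room temperature with 200 nmole of a random double-stranded 16-mer DNA library in Tris/NaCl/DTT/glycerol buffer, then washed, crosslinked with 0.1% formaldehyde, proximity-ligated (BsaI/T4 ligase, 1 h, 37 °C), PCR-amplified and sequenced on an Illumina NextSeq500. Binding signal is each hexamer's read frequency for a factor divided by its frequency for the tag-only sample.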
# GABPA = target: T2, GABPA (Homo sapiens, UniProt Q06546 1-454)
# T2 sequence: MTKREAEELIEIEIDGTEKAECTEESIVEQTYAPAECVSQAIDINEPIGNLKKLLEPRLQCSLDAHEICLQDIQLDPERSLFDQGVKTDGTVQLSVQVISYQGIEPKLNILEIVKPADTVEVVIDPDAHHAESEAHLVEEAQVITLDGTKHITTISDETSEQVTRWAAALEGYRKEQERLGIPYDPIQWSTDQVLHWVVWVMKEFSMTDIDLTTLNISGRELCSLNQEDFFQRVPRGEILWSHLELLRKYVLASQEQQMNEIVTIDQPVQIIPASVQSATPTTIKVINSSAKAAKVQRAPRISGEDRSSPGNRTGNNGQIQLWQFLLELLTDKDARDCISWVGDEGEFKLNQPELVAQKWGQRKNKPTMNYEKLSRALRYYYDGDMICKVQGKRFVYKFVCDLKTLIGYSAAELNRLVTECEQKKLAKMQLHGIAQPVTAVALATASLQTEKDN
# How it was run: as §1
# ERG = target: T3, ERG (Homo sapiens, UniProt P11308 1-479)
# T3 sequence: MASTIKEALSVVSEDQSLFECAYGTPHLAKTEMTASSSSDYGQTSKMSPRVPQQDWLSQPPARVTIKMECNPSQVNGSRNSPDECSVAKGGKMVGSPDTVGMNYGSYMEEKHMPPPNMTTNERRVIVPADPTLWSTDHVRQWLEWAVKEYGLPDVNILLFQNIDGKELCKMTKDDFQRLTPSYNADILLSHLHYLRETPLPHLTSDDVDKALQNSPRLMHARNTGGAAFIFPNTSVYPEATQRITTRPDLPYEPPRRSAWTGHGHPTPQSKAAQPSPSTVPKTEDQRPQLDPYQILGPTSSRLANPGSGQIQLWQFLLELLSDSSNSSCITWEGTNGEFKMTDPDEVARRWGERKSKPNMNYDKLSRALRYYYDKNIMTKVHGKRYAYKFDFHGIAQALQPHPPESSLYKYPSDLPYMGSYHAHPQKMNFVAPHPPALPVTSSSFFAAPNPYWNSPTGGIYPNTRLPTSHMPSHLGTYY
# How it was run: as §1
# ELF1 = ELF1 (Homo sapiens, UniProt P32519 1-619)
# How it was run: as §1
# EHF = target: T4, EHF (Homo sapiens, UniProt Q9NZC4 1-300)
# T4 sequence: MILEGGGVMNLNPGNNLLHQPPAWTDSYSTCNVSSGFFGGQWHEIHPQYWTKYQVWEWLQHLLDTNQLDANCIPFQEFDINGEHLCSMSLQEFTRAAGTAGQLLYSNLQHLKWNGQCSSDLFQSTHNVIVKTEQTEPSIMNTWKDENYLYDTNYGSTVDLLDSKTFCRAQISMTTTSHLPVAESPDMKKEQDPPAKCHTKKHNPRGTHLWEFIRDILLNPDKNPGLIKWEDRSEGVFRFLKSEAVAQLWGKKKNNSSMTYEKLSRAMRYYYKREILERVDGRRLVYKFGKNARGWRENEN
# How it was run: as §1
# SPIB = SPIB (Homo sapiens, UniProt Q01892 1-262)
# How it was run: as §1
# FEV = target: T5, FEV (Homo sapiens, UniProt Q99581 1-238)
# T5 sequence: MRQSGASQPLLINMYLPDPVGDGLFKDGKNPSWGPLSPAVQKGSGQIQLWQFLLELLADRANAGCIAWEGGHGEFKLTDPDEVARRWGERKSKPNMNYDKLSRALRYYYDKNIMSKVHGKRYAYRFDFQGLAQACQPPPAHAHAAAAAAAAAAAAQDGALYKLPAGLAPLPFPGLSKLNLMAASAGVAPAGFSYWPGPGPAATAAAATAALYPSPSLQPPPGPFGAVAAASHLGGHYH
# How it was run: as §1
# ETV5 = ETV5 (Homo sapiens, UniProt P41161 1-510)
# How it was run: as §1
# ELF4 = ELF4 (Homo sapiens, UniProt Q99607 1-663)
# How it was run: as §1
# ETV2 = target: T6, ETV2 (Homo sapiens, UniProt O00321 1-342)
# T6 sequence: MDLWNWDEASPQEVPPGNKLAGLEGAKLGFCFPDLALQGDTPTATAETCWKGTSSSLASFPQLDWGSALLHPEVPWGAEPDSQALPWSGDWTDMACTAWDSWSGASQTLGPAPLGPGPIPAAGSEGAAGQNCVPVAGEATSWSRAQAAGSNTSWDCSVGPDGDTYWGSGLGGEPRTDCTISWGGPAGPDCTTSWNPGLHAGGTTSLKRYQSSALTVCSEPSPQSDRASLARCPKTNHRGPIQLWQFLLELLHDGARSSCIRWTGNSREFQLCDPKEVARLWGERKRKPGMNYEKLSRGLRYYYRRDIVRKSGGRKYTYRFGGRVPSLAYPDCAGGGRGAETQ
# How it was run: as §1
# ELF3 = target: T7, ELF3 (Homo sapiens, UniProt P78545 1-371)
# T7 sequence: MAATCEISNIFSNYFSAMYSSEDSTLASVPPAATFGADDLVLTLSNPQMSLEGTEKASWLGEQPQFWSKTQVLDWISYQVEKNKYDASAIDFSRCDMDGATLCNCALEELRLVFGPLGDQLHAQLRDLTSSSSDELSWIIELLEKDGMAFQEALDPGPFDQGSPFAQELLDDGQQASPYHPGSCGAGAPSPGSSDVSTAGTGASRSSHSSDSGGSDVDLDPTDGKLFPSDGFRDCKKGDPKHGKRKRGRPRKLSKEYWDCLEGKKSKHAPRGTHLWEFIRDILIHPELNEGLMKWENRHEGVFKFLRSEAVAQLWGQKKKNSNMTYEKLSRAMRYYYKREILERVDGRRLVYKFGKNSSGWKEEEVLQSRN
# How it was run: as §1
# ETV1 = ETV1 (Homo sapiens, UniProt P50549 1-477)
# How it was run: as §1
# ERF = target: T8, ERF (Homo sapiens, UniProt P50548 1-548)
# T8 sequence: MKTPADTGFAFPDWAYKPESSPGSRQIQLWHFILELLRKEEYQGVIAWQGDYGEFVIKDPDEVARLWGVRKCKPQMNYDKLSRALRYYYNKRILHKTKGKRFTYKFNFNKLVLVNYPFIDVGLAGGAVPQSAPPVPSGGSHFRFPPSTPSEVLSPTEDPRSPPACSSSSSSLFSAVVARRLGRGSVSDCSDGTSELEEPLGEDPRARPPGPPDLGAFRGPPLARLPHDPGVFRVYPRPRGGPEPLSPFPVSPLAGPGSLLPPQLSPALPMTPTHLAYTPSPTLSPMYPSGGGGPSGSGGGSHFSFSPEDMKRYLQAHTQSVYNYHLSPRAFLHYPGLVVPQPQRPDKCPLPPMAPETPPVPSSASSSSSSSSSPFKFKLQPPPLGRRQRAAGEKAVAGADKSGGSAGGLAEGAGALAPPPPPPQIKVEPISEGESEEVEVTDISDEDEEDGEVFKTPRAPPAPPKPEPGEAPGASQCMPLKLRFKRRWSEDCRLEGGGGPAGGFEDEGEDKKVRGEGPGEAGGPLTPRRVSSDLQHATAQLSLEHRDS
# How it was run: as §1
# ETV3L = target: T9, ETV3L (Homo sapiens, UniProt Q6ZN32 1-361)
# T9 sequence: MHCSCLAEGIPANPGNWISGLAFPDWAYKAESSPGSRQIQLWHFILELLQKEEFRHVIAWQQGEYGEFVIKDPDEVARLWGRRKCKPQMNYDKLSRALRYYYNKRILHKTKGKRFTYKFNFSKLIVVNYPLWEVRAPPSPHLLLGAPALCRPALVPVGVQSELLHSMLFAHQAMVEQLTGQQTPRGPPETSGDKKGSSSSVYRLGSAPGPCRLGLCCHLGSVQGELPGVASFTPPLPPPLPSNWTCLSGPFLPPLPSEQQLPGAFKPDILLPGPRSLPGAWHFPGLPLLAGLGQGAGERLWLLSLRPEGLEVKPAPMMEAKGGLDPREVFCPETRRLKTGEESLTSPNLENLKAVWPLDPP
# How it was run: as §1
# ETS2 = target: T10, ETS2 (Homo sapiens, UniProt P15036 1-469)
# T10 sequence: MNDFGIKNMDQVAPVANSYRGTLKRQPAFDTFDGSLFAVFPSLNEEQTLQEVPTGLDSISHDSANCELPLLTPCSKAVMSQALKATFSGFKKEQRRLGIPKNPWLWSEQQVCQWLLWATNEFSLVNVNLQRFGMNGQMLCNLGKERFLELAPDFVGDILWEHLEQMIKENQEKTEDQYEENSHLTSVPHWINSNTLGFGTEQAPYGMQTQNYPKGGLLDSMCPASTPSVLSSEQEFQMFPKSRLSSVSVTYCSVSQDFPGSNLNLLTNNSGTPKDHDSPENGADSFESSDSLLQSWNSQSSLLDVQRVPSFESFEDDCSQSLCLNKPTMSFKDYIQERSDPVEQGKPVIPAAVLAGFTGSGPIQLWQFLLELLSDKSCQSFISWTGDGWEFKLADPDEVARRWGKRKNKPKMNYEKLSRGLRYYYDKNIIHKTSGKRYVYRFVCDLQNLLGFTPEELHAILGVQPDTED
# How it was run: as §1
# SPDEF = target: T11, SPDEF (Homo sapiens, UniProt O95238 1-335)
# T11 sequence: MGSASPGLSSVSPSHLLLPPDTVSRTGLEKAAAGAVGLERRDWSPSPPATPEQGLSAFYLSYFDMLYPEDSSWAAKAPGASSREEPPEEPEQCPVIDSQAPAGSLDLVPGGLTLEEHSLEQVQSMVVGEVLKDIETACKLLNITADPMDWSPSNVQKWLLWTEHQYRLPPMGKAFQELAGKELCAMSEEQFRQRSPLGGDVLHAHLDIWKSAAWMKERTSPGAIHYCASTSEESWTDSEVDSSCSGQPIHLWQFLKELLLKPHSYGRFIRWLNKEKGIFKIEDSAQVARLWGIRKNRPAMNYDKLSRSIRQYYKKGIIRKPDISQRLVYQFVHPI
# How it was run: as §1
# ETV7 = target: T12, ETV7 (Homo sapiens, UniProt Q9Y603 1-341)
# T12 sequence: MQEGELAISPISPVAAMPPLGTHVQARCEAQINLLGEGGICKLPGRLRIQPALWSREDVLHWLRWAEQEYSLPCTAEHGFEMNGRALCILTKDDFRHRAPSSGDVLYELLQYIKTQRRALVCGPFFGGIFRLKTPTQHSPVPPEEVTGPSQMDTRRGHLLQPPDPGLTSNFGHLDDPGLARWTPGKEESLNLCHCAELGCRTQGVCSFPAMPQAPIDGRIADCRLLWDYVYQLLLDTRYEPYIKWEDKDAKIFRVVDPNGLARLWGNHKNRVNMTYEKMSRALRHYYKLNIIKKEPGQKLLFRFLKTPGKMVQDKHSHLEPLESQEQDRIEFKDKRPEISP
# How it was run: as §1
# ETV3 = target: T13, ETV3 (Homo sapiens, UniProt P41162-2 1-143)
# T13 sequence: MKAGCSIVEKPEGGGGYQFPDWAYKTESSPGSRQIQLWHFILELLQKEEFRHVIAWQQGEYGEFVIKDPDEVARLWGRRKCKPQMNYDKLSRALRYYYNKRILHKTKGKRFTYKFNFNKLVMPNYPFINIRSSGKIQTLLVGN
# How it was run: as §1
# ETV6 = ETV6 (Homo sapiens, UniProt P41212 1-452)
# How it was run: as §1
# Chain of ELF4 (Q99607 whole entry): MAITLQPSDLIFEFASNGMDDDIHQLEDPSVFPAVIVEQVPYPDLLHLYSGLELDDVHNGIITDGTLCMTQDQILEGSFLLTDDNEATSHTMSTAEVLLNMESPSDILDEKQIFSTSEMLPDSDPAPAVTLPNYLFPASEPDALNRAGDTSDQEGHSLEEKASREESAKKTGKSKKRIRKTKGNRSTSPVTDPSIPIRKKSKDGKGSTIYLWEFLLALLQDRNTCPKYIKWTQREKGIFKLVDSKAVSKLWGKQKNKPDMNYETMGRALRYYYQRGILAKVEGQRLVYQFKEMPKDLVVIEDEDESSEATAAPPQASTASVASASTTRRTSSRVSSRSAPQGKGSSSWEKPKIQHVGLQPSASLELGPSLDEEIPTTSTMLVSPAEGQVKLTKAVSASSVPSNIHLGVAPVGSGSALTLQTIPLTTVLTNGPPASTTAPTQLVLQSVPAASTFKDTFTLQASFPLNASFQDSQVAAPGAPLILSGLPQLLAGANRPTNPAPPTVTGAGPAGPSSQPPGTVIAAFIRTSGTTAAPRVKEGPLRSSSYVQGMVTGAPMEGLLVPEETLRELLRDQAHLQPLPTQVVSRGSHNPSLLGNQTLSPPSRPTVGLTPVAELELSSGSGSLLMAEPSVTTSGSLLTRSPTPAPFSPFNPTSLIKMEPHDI
# Chain of ELF1 (P32519 whole entry): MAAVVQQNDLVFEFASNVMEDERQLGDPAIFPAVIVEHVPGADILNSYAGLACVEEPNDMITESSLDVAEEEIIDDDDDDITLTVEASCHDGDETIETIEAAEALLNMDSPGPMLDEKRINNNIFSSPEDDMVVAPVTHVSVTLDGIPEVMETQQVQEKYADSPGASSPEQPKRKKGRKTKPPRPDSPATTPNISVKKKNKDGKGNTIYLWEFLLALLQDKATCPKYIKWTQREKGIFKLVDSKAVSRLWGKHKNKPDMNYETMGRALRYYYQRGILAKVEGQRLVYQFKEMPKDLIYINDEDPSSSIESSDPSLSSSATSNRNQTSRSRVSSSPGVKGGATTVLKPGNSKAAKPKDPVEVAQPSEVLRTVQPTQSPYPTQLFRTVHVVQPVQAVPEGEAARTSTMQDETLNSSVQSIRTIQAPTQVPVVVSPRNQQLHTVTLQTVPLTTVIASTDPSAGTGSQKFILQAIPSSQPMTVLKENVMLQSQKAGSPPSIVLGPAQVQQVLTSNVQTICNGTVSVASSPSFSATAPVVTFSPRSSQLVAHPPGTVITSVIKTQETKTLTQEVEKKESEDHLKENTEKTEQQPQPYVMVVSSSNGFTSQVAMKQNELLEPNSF
# Chain of ETV5 (P41161 whole entry): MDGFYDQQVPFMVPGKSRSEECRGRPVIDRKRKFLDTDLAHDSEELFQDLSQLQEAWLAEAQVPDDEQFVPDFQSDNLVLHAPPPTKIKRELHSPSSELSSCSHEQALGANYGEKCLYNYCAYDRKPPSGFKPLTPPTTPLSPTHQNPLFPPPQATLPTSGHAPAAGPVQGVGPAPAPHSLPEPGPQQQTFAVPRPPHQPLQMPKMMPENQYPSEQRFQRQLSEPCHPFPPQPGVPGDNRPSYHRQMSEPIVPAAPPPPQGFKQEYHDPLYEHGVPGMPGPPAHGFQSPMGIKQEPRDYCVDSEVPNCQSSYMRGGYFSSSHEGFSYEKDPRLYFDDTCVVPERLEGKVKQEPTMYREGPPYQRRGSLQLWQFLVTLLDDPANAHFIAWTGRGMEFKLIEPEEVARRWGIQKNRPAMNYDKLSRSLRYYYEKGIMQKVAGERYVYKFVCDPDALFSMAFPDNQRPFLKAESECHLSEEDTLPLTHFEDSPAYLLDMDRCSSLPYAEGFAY
# Chain of ETV6 (P41212 whole entry): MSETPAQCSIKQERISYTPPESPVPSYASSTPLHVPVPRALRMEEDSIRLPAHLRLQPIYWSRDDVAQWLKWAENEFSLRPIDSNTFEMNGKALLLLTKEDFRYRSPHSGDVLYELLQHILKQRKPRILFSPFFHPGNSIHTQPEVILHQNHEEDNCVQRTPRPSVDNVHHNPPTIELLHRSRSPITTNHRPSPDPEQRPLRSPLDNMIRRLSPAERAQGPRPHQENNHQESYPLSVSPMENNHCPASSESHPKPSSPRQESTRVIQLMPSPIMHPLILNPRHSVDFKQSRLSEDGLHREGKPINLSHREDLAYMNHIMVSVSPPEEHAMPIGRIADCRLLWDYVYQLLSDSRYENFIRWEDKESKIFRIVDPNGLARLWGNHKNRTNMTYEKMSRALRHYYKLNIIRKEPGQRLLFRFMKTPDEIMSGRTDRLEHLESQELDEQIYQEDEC
# Chain of ETV1 (P50549 whole entry): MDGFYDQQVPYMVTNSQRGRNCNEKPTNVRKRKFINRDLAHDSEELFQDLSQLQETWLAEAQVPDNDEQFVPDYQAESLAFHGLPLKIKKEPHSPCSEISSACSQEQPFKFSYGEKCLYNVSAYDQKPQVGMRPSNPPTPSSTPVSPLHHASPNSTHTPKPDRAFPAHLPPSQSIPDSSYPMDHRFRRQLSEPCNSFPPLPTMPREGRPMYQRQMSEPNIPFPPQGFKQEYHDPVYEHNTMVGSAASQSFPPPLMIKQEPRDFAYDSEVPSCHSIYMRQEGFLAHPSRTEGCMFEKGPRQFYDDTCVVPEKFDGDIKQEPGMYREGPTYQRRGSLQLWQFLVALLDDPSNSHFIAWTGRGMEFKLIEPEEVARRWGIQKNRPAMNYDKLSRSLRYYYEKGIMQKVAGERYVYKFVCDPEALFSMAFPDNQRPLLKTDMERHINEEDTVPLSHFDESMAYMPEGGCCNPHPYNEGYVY
# Chain of SPIB (Q01892 whole entry): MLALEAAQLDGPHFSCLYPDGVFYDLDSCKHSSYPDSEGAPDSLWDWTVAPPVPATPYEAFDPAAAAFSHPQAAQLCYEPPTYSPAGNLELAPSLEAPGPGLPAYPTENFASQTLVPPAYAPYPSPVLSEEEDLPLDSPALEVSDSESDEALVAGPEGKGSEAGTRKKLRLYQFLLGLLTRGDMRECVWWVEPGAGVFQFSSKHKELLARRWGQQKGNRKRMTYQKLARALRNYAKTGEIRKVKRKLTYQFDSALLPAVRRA
sequence,measurement,setting,value
TGCGCC,binding signal,ELK1,"1.21 fold enrichment (6-mer frequency, TF over GST control)"
same,binding signal,GABPA,"1.19 fold enrichment (6-mer frequency, TF over GST control)"
same,binding signal,ERG,"1.2 fold enrichment (6-mer frequency, TF over GST control)"
same,binding signal,ELF1,"1.14 fold enrichment (6-mer frequency, TF over GST control)"
same,binding signal,EHF,"1.08 fold enrichment (6-mer frequency, TF over GST control)"
same,binding signal,SPIB,"1.27 fold enrichment (6-mer frequency, TF over GST control)"
same,binding signal,FEV,"1.16 fold enrichment (6-mer frequency, TF over GST control)"
same,binding signal,ETV5,"1.04 fold enrichment (6-mer frequency, TF over GST control)"
same,binding signal,ELF4,"1.19 fold enrichment (6-mer frequency, TF over GST control)"
same,binding signal,ETV2,"1.18 fold enrichment (6-mer frequency, TF over GST control)"
same,binding signal,ELF3,"1.03 fold enrichment (6-mer frequency, TF over GST control)"
same,binding signal,ETV1,"1.23 fold enrichment (6-mer frequency, TF over GST control)"
same,binding signal,ERF,"1.12 fold enrichment (6-mer frequency, TF over GST control)"
same,binding signal,ETV3L,"1.27 fold enrichment (6-mer frequency, TF over GST control)"
same,binding signal,ETS2,"1.14 fold enrichment (6-mer frequency, TF over GST control)"
same,binding signal,SPDEF,"1.07 fold enrichment (6-mer frequency, TF over GST control)"
same,binding signal,ETV7,"1.09 fold enrichment (6-mer frequency, TF over GST control)"
same,binding signal,ETV3,"1.15 fold enrichment (6-mer frequency, TF over GST control)"
same,binding signal,ETV6,"1.27 fold enrichment (6-mer frequency, TF over GST control)"
